From PubChem BioAssay
Sampled rows, rich in hits. Any-hit rate of the full collection: about 3.9%.
Anthrax LF inh2: blocks Bacillus anthracis lethal factor protease; P15917; multiplex microsphere protease cleavage assay, LF; inhibition, % at 10 µM; actives 0.12% (n = 360,000); further: plate controls were buffer without enzyme for full effect and enzyme alone for no effect
BoNT-A LC inh2: inhibitors of Botulinum neurotoxin A light chain protease; inhibition, % at 10 µM; actives 0.17% (n = 360,000); AID 588499; multiplex microsphere protease substrate cleavage, flow cytometry; further: plate controls were buffer without enzyme for full effect and enzyme alone for no effect
VHR inh abs: inhibitors of human VHR1 phosphatase (DUSP3); P51452; recombinant VHR phosphatase, pNPP absorbance; inhibition, % at 13.3 µM; actives 0.52% (n = 290,000); AID 1654; in the data active means inhibition above about 50%
Target sequence (P51452 whole entry, looked up): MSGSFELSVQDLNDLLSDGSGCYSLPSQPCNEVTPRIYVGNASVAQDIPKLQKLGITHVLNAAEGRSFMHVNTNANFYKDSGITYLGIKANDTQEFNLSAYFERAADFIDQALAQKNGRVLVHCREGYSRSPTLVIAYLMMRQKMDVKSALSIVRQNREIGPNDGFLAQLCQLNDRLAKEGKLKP
Autofluor counter: counter-screen for toxin protease inhibitors: compound fluorescence; compound autofluorescence counterscreen, microsphere flow cytometry; hits give high values; fluorescence intensity (test concentration not listed); actives 3.1% (n = 360,000); in the data active means fluorescence intensity above about 16000; inconclusive means no clear call, values can overlap the other calls
BoNT F protease: blocks Botulinum neurotoxin F light chain protease; Multiplex microsphere protease cleavage assay, flow cytometry; inhibition, % at 10 µM; actives 0.22% (n = 360,000); AID 588497; in the data active means inhibition above about 35%, passing the limit was not always enough; inconclusive means no clear call, values can overlap the other calls; further: plate controls were buffer without enzyme for full effect and enzyme alone for no effect
SARS 3CLpro inh: SARS-CoV 3CLpro protease inhibition | P0C6X7 | recombinant SARS-CoV 3CLpro, quenched FRET peptide cleavage | inhibition, % at 6 µM | actives 0.14% (n = 290,000) | AID 1706; in the data active means inhibition above about 12%
Starred values were filed as active, the others as inactive; i = inactive; ? = inconclusive; nt = no result shown. Unless noted, no stated cut-off is given here; in the data, active means inhibition above about 30%; inconclusive means no clear call, values can overlap the other calls; inactive means below that.

SMILES	Anthrax LF inh2	BoNT-A LC inh2	VHR inh abs	Autofluor counter	BoNT F protease	SARS 3CLpro inh
CSc1ccccc1C(=O)Nc1ccccc1C	2	0	30	2431	-3	-4
C=CCC(O)(CC=C)CNC(=O)c1ccc(OC)c(OC2CCN(C(C)=O)CC2)c1	-1	1	21	3928	?	4
COc1ccccc1NC(=O)C(C)Sc1nccn1C (stereo not drawn)	1	1	nt	3002	8	nt
CCOc1ccc(S(=O)(=O)n2cc(-c3ccc(F)cc3)c(N)n2)cc1	1	2	33	23064*	0	2
CCOC(=O)CCP(=O)(O)C(C)(O)c1ccccc1 (stereo not drawn)	1	2	25	18987*	0	7
CCOc1ccc2nc(SCC(=O)NC3CCCCC3)[nH]c2c1	-1	0	-17	4972	-2	4
CCCCCC(=O)N1C[C@@H](n2cc(-c3ccc(F)cc3)nn2)[C@H](O)C[C@@H]1c1ccc(OC)cc1	-6	0	nt	3836	-6	nt
Cc1ccc(N=Cc2ccc(O)cc2O)cc1F	1	?	3	21566*	2	2
CC(=O)Nc1nonc1-c1nc2ccccc2n1Cc1nnc(C)o1	1	1	33	22950*	-1	3
COc1ccc(S(=O)(=O)N(C)CC(=O)N2CCN(C)CC2)cc1C	0	-2	21	23309*	-4	-4
COc1cccc(N(C(=O)Cn2nnc(-c3ccc(C)cc3)n2)C(C(=O)NC(C)(C)C)c2c[nH]c3ccccc23)c1 (stereo not drawn)	-8	-2	23	23333*	-9	7
CCc1cc(=O)oc2cc3oc(C)c(C)c3cc12	1	?	6	19139*	5	-6
O=C(N1CCOCC1)N1CCN(C(c2ccccc2)c2ccccc2)CC1	-5	1	11	21654*	1	-10
O=C(CSc1nnc(-c2cccc(F)c2)o1)N1CCCC1	-1	1	18	5436	9	1
CCCCN(C(=O)CSCC(=O)Nc1ccc(C)cc1)c1c(N)n(CCCC)c(=O)[nH]c1=O	1	2	nt	5686	-6	nt
O=P(O)(O)c1ccccc1OCCOCCOCCOCCOc1ccccc1P(=O)(O)O	2	-2	8	3316	-5	-2
Cc1cc(C)nc(NS(=O)(=O)c2ccc(NC(=O)CCN3C(=O)c4ccccc4C3=O)cc2)n1	0	-2	-13	16582*	-4	-2
CC(C)Oc1ccccc1C1CC(=O)Nc2c1c(=O)n(C)c(=O)n2C (stereo not drawn)	nt	nt	59*	nt	nt	-4
CC(=O)c1ccc(NS(=O)(=O)c2ccccc2)cc1	3	-2	0	21657*	-1	3
NC(=O)/C(=C\c1cccnc1)NC(=O)c1ccccc1	-3	0	12	4412	-3	0
O=S(=O)(NCCc1cn2ccccc2n1)c1ccc(-c2ccccc2)cc1	0	2	57*	5022	-2	4
Cc1nn(CC(=O)O)c(C)c1C	-3	2	-4	21501*	3	-1
CC(C)C[C@@H](CN1CCC[C@H]1CN1C(=O)C(=O)NC[C@@H]1Cc1ccccc1)N1C[C@H](Cc2ccc(O)cc2)N(CC2CCCCC2)C(=O)C1=O	2	0	nt	6075	-2	nt
O=C(COc1ccc2c(-c3ccccc3)cc(=O)oc2c1)N1C[C@H]2C[C@@H](C1)c1cccc(=O)n1C2	2	0	nt	5326	-9	nt
O=C(COc1ccccc1)NC(Cc1c[nH]c2ccccc12)C(=O)O (stereo not drawn)	-5	0	21	16391*	0	1
SMILES	Anthrax LF inh2	BoNT-A LC inh2	VHR inh abs	Autofluor counter	BoNT F protease	SARS 3CLpro inh
CC(C)c1[nH]nc2c1C(c1cccnc1)C(C#N)=C(N)O2 (stereo not drawn)	0	-1	21	19924*	-1	2
Cc1ccc(C(=O)NNC(=O)c2ccc(S(=O)(=O)N3CCOCC3)cc2)cc1	5	-1	7	3594	-14	2
O=C(NC1CCCCC1)C(c1ccccn1)N(C(=O)Cc1cccs1)c1ccc(Cl)cc1 (stereo not drawn)	-2	-1	37	10088	1	0
CC(C)c1ccccc1NC(=O)CNCCOc1ccccc1F	-4	1	18	3743	-7	-1
CCCOc1ccc(C(=O)OCC(=O)c2c(N)n(C)c(=O)n(C)c2=O)cc1OCC	0	0	17	2996	0	4
Cc1ccc2nc3c(c(N)c2c1)CCN3C	0	4	58*	4050	22	-6
CCNC(=S)NNC(=O)c1cc(CC(C)C)nc2ccccc12	0	?	6	22680*	1	-3
N#Cc1c(N)sc2c1CCCCCC2	-3	-2	30	24025*	-4	0
Nc1cc(=O)[nH]c(=S)n1-c1cccc(C(F)(F)F)c1	-5	0	0	16135*	-2	4
CSc1ccc(/C=N/n2nnnc2N)cc1	-1	1	-16	22907*	1	-1
O=C(CSc1nnc(-c2ccccn2)n1Cc1ccco1)Nc1ccc2c(c1)OCO2	-3	-1	19	20585*	-3	-2
COc1cccc(NC(=O)N2CCCC2C(=O)Nc2cc(C)ccc2OC)c1 (stereo not drawn)	-1	2	8	3610	-28	2
CC(C)OC(=O)CSc1nnc(-c2ccc(Cl)cc2Cl)n1N	-1	1	22	22841*	2	1
O=CNc1c(Cl)cc2c(c1Cl)Cc1cc([N+](=O)[O-])ccc1-2	1	1	nt	3382	2	nt
Cc1ccccc1S(=O)(=O)N1[C@@H](c2ccc(Cl)cc2)C(C(=O)O)=CC[C@H]1c1ccc(Cl)cc1	2	0	nt	3154	-10	nt
O=C(COC(=O)Cc1ccc(S(=O)(=O)N2CCOCC2)s1)Nc1ccccc1Cl	8	1	nt	3631	0	nt
COCCn1c(=S)[nH]c2cc(OC)c(OC)cc2c1=O	-1	0	-8	5073	2	-2
COc1ccc(N2CCN(C3CC(=O)NC3=O)CC2)cc1 (stereo not drawn)	-5	?	36	24614*	-10	-3
CCCCOc1ccc(Cl)cc1CSc1nnc(CC)n1N	-4	-4	-5	24086*	-6	-3
COC(=O)c1ccc(C(=O)N2CCCC(C)(C(=O)NS(=O)(=O)C3CC3)C2)cc1 (stereo not drawn)	-2	0	nt	4003	-1	nt
CCC(=O)c1ccc(OCc2ccc(C(=O)c3ccccc3)cc2)cc1	-4	0	17	4004	-2	-2
Cc1cc2c(c(Sc3ccccc3)n1)C(=O)OC2	-4	-2	14	24407*	-2	-3
CCCS(=O)(=O)NC(=O)C1(C)CCN(C(=O)c2cccc(OC(F)(F)F)c2)C1 (stereo not drawn)	-5	0	nt	3675	2	nt
COc1cccc(C(=O)N2CCC(C(=O)NCc3ccco3)CC2)c1	8	-1	36	2837	2	1
CCOc1ccccc1CN1CCNC(=O)C1CC(=O)NCCCn1cccn1 (stereo not drawn)	-1	0	51*	5707	-1	-1
O=C1CSC(=Nc2cc(Cl)ccc2Cl)N1	2	4	-16	22505*	2	-4
